From the supplement of paper PMC10127200
Where a name gives a salt, the structure may show the parent alone.

Columns and labels:
Test in all cases: Euclidean distance of Cell Painting phenotypic profile (signed KS, 77 features) to DMSO centroid (dimensionless distance); 5 or 10 uM (library dependent); higher = stronger phenotypic change vs DMSO (phenoactivity)
Settings in all cases: 48 h
[1] = tested on: 786-O
Summary of the method: (§1)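 Phenoactivity is computed as Euclidean distance to the median vehicle profile. The profiles, drawn from 77 Harmony features scored as signed Kolmogorov-Smirnov statistics versus same-plate vehicle wells, were corrected for plate position, correlation-weighted and replicate-averaged at the top dose. Stained cells were imaged confocally at 20X (9 fields/well) after 48 h with library compounds at 10 or 5 uM, 0.1% DMSO final, in five cancer lines and a healthy fibroblast line.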

[2] = tested on: A549
Summary of the method: as §1

[3] = tested on: DU145
Summary of the method: as §1

[4] = tested on: FB
Summary of the method: as §1

[5] = tested on: HEPG2
Summary of the method: as §1

[6] = tested on: OVCAR4
Summary of the method: as §1

Compound	Euclidean distance [1]	Euclidean distance [2]	Euclidean distance [3]	Euclidean distance [4]	Euclidean distance [5]	Euclidean distance [6]
Nc1nc(F)nc2c1ncn2[C@@H]1O[C@H](COP(=O)(O)O)[C@@H](O)[C@@H]1O [Fludarabine Phosphate]	2.13	2.48	1.94	3.2	1.57	2.98
OCCn1cc(-c2cnc3nnn(Cc4ccc5ncccc5c4)c3n2)cn1	0.916	0.988	0.98	0.792	1.2	1.08
N#Cc1ccc2[nH]cc(CCCCN3CCN(c4ccc5oc(C(N)=O)cc5c4)CC3)c2c1 [Vilazodone HCl]	2.53	2.23	1.66	1.66	2.24	1.77
C[N+](C)(C)CCOC(=O)CCC(=O)OCC[N+](C)(C)C [Succinylcholine Chloride Dihydrate]	1.36	2.04	1.93	1.82	1.34	1.91
CC(=O)[C@H]1CC[C@H]2[C@@H]3C[C@H](C)C4=CC(=O)CC[C@]4(C)[C@H]3[C@@H](O)C[C@]12C [Medrysone]	1.22	1.8	1.96	1.72	0.963	1.81
C[C@@H]1CCO[C@H]2Cn3cc(C(=O)NCc4ccc(F)cc4F)c(=O)c(O)c3C(=O)N12	1.38	1.81	1.15	1	1.37	1.79
CCN(CC)CCCCNc1ncc2cc(-c3cc(OC)cc(OC)c3)c(NC(=O)NC(C)(C)C)nc2n1	3.18	1.42	2.75	3.93	1.84	1.16
Cc1coc2c1C(=O)C(=O)c1c-2ccc2c(C)cccc12 [Tanshinone I]	1.41	0.593	1.07	1.35	1.25	1.18
Cc1nccn1CC1CCc2c(c3ccccc3n2C)C1=O (centres undefined) [Ondansetron Hydrochloride Dihydrate]	1.23	0.687	0.998	1.01	1.39	1.43
CC[N+](CC)(CC)CCOc1cccc(OCC[N+](CC)(CC)CC)c1OCC[N+](CC)(CC)CC [Gallamine Triethiodide]	0.82	0.878	1.08	1.22	1.06	1.04
CC(=O)Oc1cccc2c1C(=O)c1c(OC(C)=O)cc(C(=O)O)cc1C2=O [Diacerein]	0.962	0.94	1.19	1.22	0.429	1.51
Cc1nc(C(=O)NCC(=O)O)c(O)c2ccc(Oc3ccccc3)cc12	1.71	1.55	1.53	2.88	1.32	1.92
CO/N=C1\C[C@]2(C[C@@H]3C[C@@H](C/C=C(\C)C[C@@H](C)/C=C/C=C4\CO[C@@H]5[C@H](O)C(C)=C[C@@H](C(=O)O3)[C@]45O)O2)O[C@H](/C(C)=C/C(C)C)[C@H]1C [Moxidectin]	3.17	2.11	2.44	1.21	0.757	1.63
COc1cc2c(Oc3ccc4[nH]c(C)cc4c3F)ncnc2cc1OCCCN1CCCC1 [Cediranib (AZD2171)]	4.22	4.27	3.51	4.47	3.58	4.53
O=C(O)[C@H]1O[C@@H](Oc2cc3oc(-c4ccccc4)cc(=O)c3c(O)c2O)[C@H](O)[C@@H](O)[C@@H]1O [Baicalin]	1.89	0.742	1.25	1.48	0.763	1.22
CN(C)c1ccc(-c2nc3ncc(Cl)c(N4CCN(CC(=O)Nc5nccs5)CC4)c3[nH]2)cc1	1.74	1.55	1.32	1.56	0.715	1.59
CCn1cc(C(=O)O)c(=O)c2cc(F)c(N3CCN(C)CC3)cc21 [Pefloxacin Mesylate Dihydrate]	1.52	1.04	0.855	0.707	0.635	1.07
COc1cc(OC2CCN(C)CC2)ccc1Nc1ncc2c(n1)n(C1CCCC1)c(=O)n2C	1.53	2.28	1.39	2.84	1.78	1.83
O=C(c1ccc(/C=C/c2n[nH]c3ccccc23)cc1)N1CCNCC1	3.16	3.89	3.66	3.31	2.78	3.53
CC(C)(C)c1cc(/C=C(\C#N)C(N)=S)cc(C(C)(C)C)c1O [Tyrphostin AG 879]	1.54	1.46	0.926	0.967	0.81	1.01
CC(C)c1nc(N(C)S(C)(=O)=O)nc(-c2ccc(F)cc2)c1/C=C/[C@@H](O)C[C@@H](O)CC(=O)O [Rosuvastatin Calcium]	0.535	0.682	2.17	1.71	1.03	0.889
COC(=O)C1=CO[C@@H](O[C@@H]2O[C@H](CO)[C@@H](O)[C@H](O)[C@H]2O)[C@@H]2C(CO)=CC[C@H]12 [Geniposide]	0.724	0.87	1.03	0.949	0.616	1.23
CC1=C(/C=C/C(C)=C/C=C/C(C)=C\C(=O)O)C(C)(C)CCC1 [Isotretinoin]	1.68	1.11	1.24	1.94	1.63	1.46
CC(C)(O)CC[C@@H](O)[C@](C)(O)[C@H]1CC[C@@]2(O)C3=CC(=O)[C@@H]4C[C@@H](O)[C@@H](O)C[C@]4(C)[C@H]3CC[C@]12C [20-Hydroxyecdysone]	0.539	1.05	1.19	1.28	1.06	1.08
